# Experimental data taken from PubChem BioAssay (EPA / NIEHS).
# Results filed as inconclusive are left out. Calls of active or inactive are those of the source. How the source made its calls, unless noted: active means hit-call score of the fitted dose curve at least 0.9, where 1 is the maximum; inconclusive means response in the unintended direction; inactive means score below 0.9.
# Experiments:
# [1] = Tanguay_ZF_120hpf_JAW_legacy: (Legacy) Oregon State University Tanguay Lab 120 Hour Post-fertilization zebrafish Assay for Jaw Malformation (AID 2283638);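 on AC50: active means more embryos with jaw malformation than DMSO controls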
# Summary of the method: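 Dechorionated Tropical 5D wild-type zebrafish embryos, one per well, exposed statically from 6 hpf to 120 hpf at 28C in 0.64% DMSO. Jaw malformation was scored by brightfield microscopy as present or absent. It was not scored in dead embryos.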
# [2] = Tanguay_ZF_120hpf_OTIC_legacy: (Legacy) Oregon State University Tanguay Lab 120 Hour Post-fertilization zebrafish Assay for Otic Vesicle Malformation (AID 2283639)
# Summary of the method: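 Embryos from 5D wild-type adults exposed in plates; DMSO 0.64% v/v final. Sealed, light-protected, 28C, static to 120 hpf. Otic vesicle malformation recorded as binary endpoint; gain-of-signal fitted vs DMSO.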
# [3] = Tanguay_ZF_120hpf_PE_legacy: (Legacy) Oregon State University Tanguay Lab 120 Hour Post-fertilization zebrafish Assay for Pericardial Edema (AID 2283640)
# Summary of the method: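 Tropical 5D wild-type zebrafish embryos were statically exposed until 120 hpf at 28C, with 0.64% DMSO final. Pericardial edema was scored by brightfield as present or absent; endpoints were not scored in dead embryos.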
# [4] = Tanguay_ZF_120hpf_SOMI_legacy: (Legacy) Oregon State University Tanguay Lab 120 Hour Post-fertilization zebrafish Assay for Somite Malformation (AID 2283647)
# Summary of the method: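 Dechorionated Tropical 5D wild-type zebrafish embryos, one per well from 6 hpf, statically exposed at 28C to 120 hpf in 0.64% DMSO; somite malformation scored present/absent by brightfield; trimethyltin 5 uM positive control; dead embryos not scored.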
# [5] = Tanguay_ZF_120hpf_CFIN_legacy: (Legacy) Oregon State University Tanguay Lab 120 Hour Post-fertilization zebrafish Assay for Caudal Fin Malformation (AID 2283649)
# Summary of the method: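 Dechorionated Tropical 5D wild-type embryos, one per well from 6 hpf, static exposure to 120 hpf at 28C in 0.64% DMSO. Caudal fin malformation scored by brightfield as present/absent; not scored in dead embryos.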
# [6] = Tanguay_ZF_120hpf_PIG_legacy: (Legacy) Oregon State University Tanguay Lab 120 Hour Post-fertilization zebrafish Assay for Pigmentation Malformation (AID 2283650)
# Summary of the method: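 Pronase dechorionation at 4 hpf; embryos plated at 6 hpf, one per well; static exposure, sealed and foil-covered, 28C, to 120 hpf; pigmentation read by brightfield, binary; DMSO 0.64% baseline, 5uM trimethyltin chloride positive control.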
# [7] = Tanguay_ZF_120hpf_SWIM_legacy: (Legacy) Oregon State University Tanguay Lab 120 Hour Post-fertilization zebrafish Assay for Swim Bladder Malformation (AID 2283654);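 further: swim bladder malformation in each larva scored yes or no under brightfield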
# Summary of the method: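 Embryos lacking chorions were exposed individually and statically to test chemical from 6 to 120 hpf at 28C, with 0.64% DMSO as vehicle. At 120 hpf, swim bladder malformation was recorded as present or absent by brightfield microscopy.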
# [8] = Tanguay_ZF_120hpf_TRUN_legacy: (Legacy) Oregon State University Tanguay Lab 120 Hour Post-fertilization zebrafish Assay for Truncated Body (AID 2283655)
# Summary of the method: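 Dechorionated Tropical 5D wild-type embryos placed singly from 6 hpf and statically exposed to 120 hpf at 28C, final DMSO 0.64%. Truncated body scored as present/absent by brightfield; not scored in dead embryos.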
# [9] = Tanguay_ZF_120hpf_NC_legacy: (Legacy) Oregon State University Tanguay Lab 120 Hour Post-fertilization zebrafish Assay for Notochord and Tail Malformation (AID 2283656)
# Summary of the method: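 Dechorionated Tropical 5D wild-type zebrafish embryos, one per well from 6 hpf, statically exposed to 120 hpf at 28C in 0.64% DMSO final. Notochord distortion scored present/absent by brightfield; dead embryos excluded.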
# [10] = Tanguay_ZF_120hpf_BRAI_legacy: (Legacy) Oregon State University Tanguay Lab 120 Hour Post-fertilization zebrafish Assay for Brain Malformation (AID 2283641)
# Summary of the method: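 Tropical 5D wild-type zebrafish embryos exposed statically until 120 hpf at 28C, 0.64% DMSO final, sealed and dark. Brain malformation scored present/absent by brightfield at 120 hpf; dead embryos excluded. Trimethyltin chloride 5uM positive control.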
# [11] = read-out: ABC Transporter (ABCB1), ABCB1 (gene 5243); assay: CLD_ABCB1_6hr: CellzDirect (CLD) Gene Expression Assay for ABC Transporter (ABCB1) at 6 hours (AID 2283659);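 further: hits raise ABCB1 transcript above the DMSO vehicle baseline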
# Summary of the method: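 Primary human hepatocytes (two donor preparations) dosed daily for two days with chemicals at multiple concentrations, 0.2% DMSO vehicle; harvested 6 h post-dose. ABCB1 mRNA induction quantified by qNPA chemiluminescence; gain-of-signal fitted versus DMSO.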
# [12] = read-out: xenobiotic metabolism (CYP1A1), CYP1A1 (gene 1543); assay: CLD_CYP1A1_6hr: CellzDirect (CLD) Gene Expression Assay for xenobiotic metabolism (CYP1A1) at 6 hours (AID 2283661)
# Summary of the method: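 Primary human hepatocytes from two donors, compound versus 0.2% DMSO vehicle. CYP1A1 mRNA measured 6 h after dosing by quantitative nuclease protection assay with chemiluminescent read-out; induction fitted relative to DMSO, cytotoxicity flagged by microscopy.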
# [13] = read-out: xenobiotic metabolism (CYP1A2), CYP1A2 (gene 1544); assay: CLD_CYP1A2_6hr: CellzDirect (CLD) Gene Expression Assay for xenobiotic metabolism (CYP1A2) at 6 hours (AID 2283663)
# Summary of the method: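 Primary human hepatocytes from two donor preparations, dosed daily with multiple concentrations in 0.2% DMSO and harvested at 6 h. CYP1A2 mRNA induction measured by chemiluminescent qNPA, gain of signal fitted against DMSO; cytotoxicity flagged morphologically.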
# [14] = read-out: solute carrier (SLC22A6), SLC22A6 (gene 9356); assay: LTEA_HepaRG_SLC22A6: Life Technologies and Expression Analysis (LTEA) Assay for solute carrier (SLC22A6) using HepaRG (AID 2283653; active means hit-call score of the fitted dose curve at least 0.9, where 1 is the maximum; inactive means score below 0.9); details: mRNA level, 48 h; actives raise or lower the signal
# Summary of the method: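 Differentiated HepaRG cells exposed 48 h in serum-free induction medium to 8 half-log concentrations, top 100 uM, in 0.5% DMSO; SLC22A6 mRNA by Fluidigm qRT-PCR normalized to ACTB, GAPDH, POLR2A, fitted bidirectionally versus DMSO.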
# [15] = read-out: solute carrier (SLC10A1), SLC10A1 (gene 6554); assay: LTEA_HepaRG_SLC10A1: Life Technologies and Expression Analysis (LTEA) Assay for solute carrier (SLC10A1) using HepaRG (AID 2283657; active means hit-call score of the fitted dose curve at least 0.9, where 1 is the maximum; inactive means score below 0.9); details: mRNA level, 48 h; actives raise or lower the signal
# Summary of the method: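 Transcript levels were measured by qRT-PCR after human HepaRG cells received test chemical for 48 hours, up to 100 uM in half-log dilutions. Values come from bidirectional concentration-response fitting relative to 0.5% DMSO vehicle.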
# [16] = read-out: matrix metalloproteinase-1 (MMP1), MMP1 (gene 4312); assay: LTEA_HepaRG_MMP1: Life Technologies and Expression Analysis (LTEA) Assay for matrix metalloproteinase-1 (MMP1) using HepaRG (AID 2283658; active means hit-call score of the fitted dose curve at least 0.9, where 1 is the maximum; inactive means score below 0.9); details: mRNA level, 48 h; actives raise or lower the signal
# Summary of the method: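 Differentiated human HepaRG cells, 48 h post-plating in serum-free induction medium, were exposed 48 h to eight half-log concentrations topping at 100 uM in 0.5% DMSO, duplicate. MMP1 mRNA measured by Fluidigm TaqMan qRT-PCR, normalized to ACTB, GAPDH, POLR2A; bidirectional fits versus DMSO.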
# [17] = Tanguay_ZF_120hpf_CIRC_legacy: (Legacy) Oregon State University Tanguay Lab 120 Hour Post-fertilization zebrafish Assay for Circulatory Malformation (AID 2283651)
# Summary of the method: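 Read-out: presence or absence of circulatory malformation at 120 hpf, scored by brightfield microscopy, fitted in the gain-of-signal direction against DMSO baseline. Wild-type 5D larvae were exposed from 6 hpf after enzymatic chorion removal.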
# [18] = read-out: Broad substrate specificity ATP-binding cassette transporter ABCG2 (Homo sapiens) (UniProt Q9UNQ0); assay: CLD_ABCG2_6hr: CellzDirect (CLD) Gene Expression Assay for ABC Transporter (ABCG2) at 6 hours (AID 2283660)
# Summary of the method: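 Primary human hepatocytes dosed daily with chemicals at multiple concentrations (0.2% DMSO vehicle), harvested 6 h after dosing. ABCG2 mRNA induction read by quantitative nuclease protection assay (qNPA) chemiluminescence; gain of signal fitted against DMSO baseline.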
# [19] = Tanguay_ZF_120hpf_PFIN_legacy: (Legacy) Oregon State University Tanguay Lab 120 Hour Post-fertilization zebrafish Assay for Pectoral Fin Malformation (AID 2283648);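 further: each larva judged yes or no for fin defect by brightfield with dead larvae skipped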
# Summary of the method: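 5D WT zebrafish; pronase dechorionation 4 hpf; 1 embryo/well at 6 hpf; static exposure to 120 hpf, 28C, sealed, foil-covered; final DMSO 0.64% v/v; 5 uM trimethyltin chloride positive control; fin defect scored yes/no.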
# [20] = test system: Thyroperoxidase (TPO), gene 54314; assay: CCTE_Simmons_AUR_rTPO: CCTE's Amplex UltraRed Assay for Thyroperoxidase (TPO) Inhibition, Simmons Lab (AID 2283662);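 further: potency for loss of signal meaning inhibition of peroxidase activity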
# Summary of the method: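 Rat thyroid microsomes (5 ug protein) with 25 uM Amplex UltraRed and 300 uM H2O2 in 200 mM phosphate buffer, 30 min at 37C in dark; fluorescence 544/590 nm. Eight concentrations, 5 nM–87.5 uM final, 0.5% DMSO, triplicate biological replicates.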
# Chain of Broad substrate specificity ATP-binding cassette transporter ABCG2 (Homo sapiens) (Q9UNQ0 whole entry, looked up): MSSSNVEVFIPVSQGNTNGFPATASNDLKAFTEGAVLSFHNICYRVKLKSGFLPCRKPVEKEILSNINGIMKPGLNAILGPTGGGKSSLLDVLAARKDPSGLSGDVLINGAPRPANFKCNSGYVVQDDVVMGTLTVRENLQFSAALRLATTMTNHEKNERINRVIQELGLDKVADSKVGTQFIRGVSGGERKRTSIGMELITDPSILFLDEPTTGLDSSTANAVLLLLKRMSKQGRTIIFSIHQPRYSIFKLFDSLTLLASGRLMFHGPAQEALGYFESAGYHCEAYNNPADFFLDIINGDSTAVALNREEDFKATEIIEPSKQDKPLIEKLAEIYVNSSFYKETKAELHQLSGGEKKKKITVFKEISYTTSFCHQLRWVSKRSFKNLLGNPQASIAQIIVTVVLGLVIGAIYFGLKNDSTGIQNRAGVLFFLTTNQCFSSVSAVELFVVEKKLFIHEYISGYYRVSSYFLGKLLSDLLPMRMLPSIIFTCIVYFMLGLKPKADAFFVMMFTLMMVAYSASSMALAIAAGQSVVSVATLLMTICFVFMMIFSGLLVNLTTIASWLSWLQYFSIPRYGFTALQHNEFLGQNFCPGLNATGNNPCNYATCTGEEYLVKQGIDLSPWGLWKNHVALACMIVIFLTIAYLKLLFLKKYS
compound,measurement,setting,value
Oc1ccc(Cl)cc1Cl,outcome,[1],inactive
same,outcome,[2],inactive
same,outcome,[3],inactive
same,outcome,[4],inactive
same,outcome,[5],inactive
same,outcome,[6],inactive
same,outcome,[7],inactive
same,outcome,[8],inactive
same,outcome,[9],inactive
CCSC(=O)N(CC)C1CCCCC1,outcome,[1],inactive
same,outcome,[2],inactive
same,outcome,[10],inactive
same,outcome,[4],inactive
same,outcome,[5],inactive
same,outcome,[6],inactive
same,outcome,[7],inactive
same,outcome,[8],inactive
same,outcome,[11],inactive
same,outcome,[12],inactive
same,outcome,[13],inactive
CC1=C2C[C@H]3[C@@H](CC=C4C[C@@H](O)CC[C@@]43C)[C@@H]2CC[C@]12O[C@@H]1C[C@H](C)CN[C@H]1[C@H]2C,AC50,[1],25.9 µM (active)
same,outcome,[2],inactive
same,outcome,[10],inactive
same,outcome,[4],inactive
same,AC50,[5],16.6 µM (active)
same,AC50,[6],20 µM (active)
same,outcome,[14],inactive
same,outcome,[8],inactive
same,outcome,[9],inactive
same,outcome,[15],inactive
same,outcome,[16],inactive
c1cc2ccc3cccc4ccc(c1)c2c34,outcome,[2],inactive
same,outcome,[3],inactive
same,outcome,[10],inactive
same,outcome,[5],inactive
same,outcome,[6],inactive
same,outcome,[7],inactive
same,outcome,[8],inactive
same,outcome,[9],inactive
CN(C)c1nc(=O)n(C2CCCCC2)c(=O)n1C,outcome,[2],inactive
same,outcome,[3],inactive
same,outcome,[10],inactive
same,outcome,[5],inactive
same,outcome,[17],inactive
same,outcome,[8],inactive
same,outcome,[9],inactive
same,outcome,[11],inactive
same,outcome,[18],inactive
same,outcome,[12],inactive
same,outcome,[13],inactive
CCOP(=S)(OCC)SCSC(C)(C)C,outcome,[2],inactive
same,outcome,[10],inactive
same,outcome,[4],inactive
same,outcome,[19],inactive
same,outcome,[6],inactive
same,outcome,[9],inactive
same,AC50,[20],8.68 µM (active)
O=S(=O)(O)C(F)(F)C(F)(F)C(F)(F)C(F)(F)C(F)(F)C(F)(F)F,outcome,[1],inactive
same,outcome,[2],inactive
same,AC50,[10],14.9 µM (active)
same,outcome,[4],inactive
same,outcome,[6],inactive
same,outcome,[17],inactive
same,outcome,[7],inactive
same,outcome,[8],inactive
same,outcome,[9],inactive
Nc1ccc(-c2ccc(N)cc2)cc1,outcome,[1],inactive
same,outcome,[2],inactive
same,outcome,[10],inactive
same,outcome,[4],inactive
same,outcome,[5],inactive
same,outcome,[17],inactive
same,outcome,[7],inactive
same,outcome,[8],inactive
same,outcome,[9],inactive
Cc1cccc(C)c1N,outcome,[3],inactive
same,outcome,[5],inactive
same,outcome,[6],inactive
same,outcome,[7],inactive
same,outcome,[8],inactive
O=NN(c1ccccc1)c1ccccc1,outcome,[1],inactive
same,outcome,[2],inactive
same,outcome,[10],inactive
same,outcome,[4],inactive
same,outcome,[6],inactive
same,outcome,[7],inactive
same,outcome,[9],inactive
COc1ccc(O)c(C(C)(C)C)c1,outcome,[1],inactive
same,outcome,[10],inactive
same,outcome,[4],inactive
same,outcome,[5],inactive
same,outcome,[6],inactive
same,outcome,[7],inactive
same,outcome,[8],inactive
same,outcome,[9],inactive
same,AC50,[20],0.701 µM (active)
Clc1ccc(Cl)cc1,outcome,[1],inactive
same,outcome,[2],inactive
same,outcome,[4],inactive
same,outcome,[5],inactive
same,outcome,[6],inactive
same,outcome,[14],inactive
same,outcome,[8],inactive
same,outcome,[9],inactive
same,outcome,[15],inactive
same,outcome,[16],inactive
CC#Cc1cc(C)nc(Nc2ccccc2)n1,outcome,[1],inactive
same,outcome,[10],inactive
same,outcome,[4],inactive
same,outcome,[19],inactive
same,outcome,[5],inactive
same,outcome,[6],inactive
same,outcome,[7],inactive
CCC(C)(c1ccc(O)cc1)c1ccc(O)cc1,AC50,[1],47.3 µM (active)
same,AC50,[10],50.6 µM (active)
same,AC50,[4],46.4 µM (active)
same,outcome,[5],inactive
same,AC50,[6],43.2 µM (active)
same,AC50,[7],43.1 µM (active)
same,AC50,[8],46.6 µM (active)
same,AC50,[20],1.86 µM (active)
CCCCCCOC(=O)c1ccccc1C(=O)OCCCCCC,outcome,[1],inactive
same,outcome,[10],inactive
same,outcome,[4],inactive
same,outcome,[19],inactive
same,outcome,[6],inactive
same,outcome,[8],inactive
same,outcome,[9],inactive
ClC1=C(Cl)[C@]2(Cl)[C@@H]3[C@@H]4C[C@@H]([C@H]5O[C@@H]45)[C@@H]3[C@@]1(Cl)C2(Cl)Cl,outcome,[2],inactive
same,outcome,[3],inactive
same,outcome,[10],inactive
same,outcome,[4],inactive
same,outcome,[5],inactive
same,outcome,[7],inactive
same,outcome,[9],inactive
CCCN(CCC)N=O,outcome,[1],inactive
same,outcome,[4],inactive
same,outcome,[5],inactive
same,outcome,[6],inactive
same,outcome,[7],inactive
same,outcome,[8],inactive
same,outcome,[9],inactive
